91 compounds from PubChem BioAssay AID2685 (National Center for Advancing Translational Sciences (NCATS), 2010) can be followed below.

The structures appear in SMILES notation. The campaign covered roughly 320,000 compounds. About 2,100 (0.66%) were called active. Inconclusive results (about 53%) are left out. Calls follow the shape of the dose curve; as a rule, active = well fitted inhibition curve with a large enough effect in the signal ratio, with a control signal flat (not every such curve was filed as active); inconclusive = small, poorly fitted or top-dose-only effect, or effect the other way, or a change in a side signal; inactive = flat fitted curve, though single readings scatter; the % refers to the signal ratio. What follows is part of a selection rich in actives, with near analogues and random picks from the rest.
Potency is read from the fitted curve at half-maximal effect.

The experiment in a line: qHTS Assay for Lipid Storage Modulators in Drosophila S3 Cells.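 As to cell number change: cells counted by Cell Tracker Red CMTPX staining in the red channel.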 Conditions: BODIPY lipid droplet fluorescence, 18-24 h, cells fed with added oleic acid; cell number change: measured here: cell count max response; series mostly up to 46.1 µM. In outline:
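Laser-scanning cytometry quantifies lipid droplet accumulation (500–530 nm total intensity; droplet/cell object ratio) in oleic acid-fed (400 uM added) Drosophila S3 cells treated with a concentration series. 20 uM Triacsin C defined 100% inhibition.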
Background: qHTS replaces the single test concentration by a dilution series.
`CC(=O)C1=C(Nc2ccccc2)CC(C)(O)C(C(C)=O)C1c1ccccc1` (stereo not drawn): the Potency entry is “inactive” and the cell number change stood at 6.32%. For `CS(=O)(=O)c1ccc2nc(NC(=O)c3cccc(Cl)c3)sc2c1`, in that order: “inactive” and 5.93%. `COc1ccc(-c2csc3ncn(-c4ccccc4)c(=O)c23)cc1OC`: the Potency entry is “inactive” and the cell number change was -7.4%. For `Cc1ccc(Cl)cc1N(CC(=O)Nc1cccc(N(C)S(C)(=O)=O)c1)S(C)(=O)=O`, in that order: 14.6 µM (active) and -15.4%. As to `COc1ccc(N(Cc2cc3ccc(C)cc3[nH]c2=O)C(=O)c2ccco2)cc1`, the Potency result is “inactive” and the cell number change is 1.12%. For `COc1ccccc1NC(=O)c1c(Nc2ccccc2C)sc(C(=O)Nc2cccc(Cl)c2)c1N`, in that order: 1.64 µM (active) and -26.6%. As for `CC(C)C[C@@H](CSc1ccc(Br)cc1)N1CCN(C)CCC1=O`, the Potency entry was “inactive” and the cell number change turned out to be -4.06%. `O=C(COC(=O)c1ccc(Cl)cc1[N+](=O)[O-])NC(=O)c1ccccc1`: the Potency result is “inactive” and the cell number change is -11.4%. For `O=C(c1nc2ccc(Cl)cn2c1CN1CCCC(CO)C1)N1CCc2ccccc2C1` (stereo not drawn), in that order: “inactive” and 10.9%. For `CCn1cc(C(=O)NCCCN(CC(C)C)CC(C)C)c(=O)c2cc(S(=O)(=O)N3CCOCC3)ccc21`, in that order: “inactive” and 21.3%. `CCOc1ccc(NC(=NCc2ccc3c(c2)OCO3)SC2CC(=O)N(c3ccc(OCC)cc3)C2=O)cc1` (stereo not drawn): the Potency result was “inactive” and the cell number change was 1.82%. For `CCn1cc(S(=O)(=O)NC(C)c2cc(OC)ccc2OC)cn1` (stereo not drawn), in that order: “inactive” and 5.77%. For `c1ccc(Cc2nnc3sc(-c4ccccn4)nn23)cc1`, the Potency result was “inactive”. With `CCc1cc(=O)oc2cc(OCC(=O)NCCCN3CCCC3=O)c(Cl)cc12`, the Potency was 16.4 µM (active) and the cell number change is 11.6%. On the same counts, the results for `COc1ccc(S(=O)(=O)N2CCC(C(=O)NCCc3ccccc3)CC2)cc1` are “inactive” and 20.5%. On the same counts, the results for `CC(C)c1ccccc1NC(=O)c1ccc2ncsc2c1` are “inactive” and 3.81%. For `Cc1ccc(NC(=O)CSc2ccccc2NC(=O)c2ccccc2Cl)cc1Cl`, in that order: “inactive” and 13.7%. For the compound `Cc1ccc(C)c(/C=C2\CCn3c2nc2cc(C(=O)O)ccc2c3=O)c1`, the Potency result is “inactive” and the cell number change turned out to be 6.53%. On the same counts, the results for `COc1cc(C(=O)NC(C)c2ccc(S(N)(=O)=O)cc2)ccc1OCC(=O)N1CCOCC1` (stereo not drawn) are “inactive” and 9.66%.

Regarding `Cc1cc(N2CCOCC2)n2ncc(-c3ccccc3)c2n1`, the Potency result was “inactive” and the cell number change was -5.35%. For `O=C1/C(=C/c2ccco2)CCC1C1CCCC1` (stereo not drawn), in that order: “inactive” and -18.8%. With `CCCn1c(C(O)c2ccc(OC)cc2)nc2ccccc21` (stereo not drawn), the Potency entry was “inactive” and the cell number change is 0.04%. On the same counts, the results for `CC(=O)Nc1ccc(S(=O)(=O)Oc2cccc(N3C(=O)C4CCCCC4C3=O)c2)cc1` (stereo not drawn) are “inactive” and 5.92%. On the same counts, the results for `COc1ccc(CNc2nnnn2C)c(OC)c1` are 0.651 µM (active) and -2.1%.

For the compound `CCOc1ccc(S(=O)(=O)NCc2csc(C)n2)cc1`, the Potency result is “inactive”. On to `COc1ccc(CN2CC(C(=O)NCCc3ccc(C)cc3)CC2=O)cc1` (stereo not drawn), for which the Potency result is “inactive” and the cell number change is 1.29%. For the compound `C=Cn1cc[n+](CC(=O)c2ccc(Br)s2)c1`, the Potency entry was “inactive” and the cell number change is -18.1%. On the same counts, the results for `COc1ccc2nc(N3C(=O)/C(=C/c4ccc(Cl)cc4)NC3=S)sc2c1` are “inactive” and 28.8%. On the same counts, the results for `Fc1ccc(-c2cc(C(F)(F)F)nc(NCc3cccs3)n2)cc1` are “inactive” and 10.1%.

Consider `COc1ccc(Cc2c(C)nc(N)nc2Cl)cc1`, for which the Potency result was “inactive” and the cell number change was 9.54%. For `Cc1nc2c(sc(=S)n2Cc2ccco2)c(=O)n1CC(=O)Nc1ccccc1Cl`, in that order: “inactive” and 8.56%. In the case of `O=[N+]([O-])c1ccc(-c2ccc(S(=O)(=O)N3CCOCC3)cc2)cc1`, the Potency entry was “inactive” and the cell number change was -1.81%.

For the compound `CC(NC(=O)c1ccco1)c1nc(-c2ccccc2)no1` (stereo not drawn), the Potency was 25.9 µM (active) and the cell number change is 24.3%. On to `Oc1ccc(C[C@@H]2CNCCN2CCc2cccc3ccccc23)cc1`, for which the Potency entry was “inactive” and the cell number change is -30.1%.

In the case of `O=[N+]([O-])c1cc(S(=O)(=O)N2CCCCCC2)ccc1Cl`, the Potency entry was “inactive” and the cell number change was -8.42%. For the compound `Cc1ccc(C)c(S(=O)(=O)N2CCN(C(=O)c3cccn3C)CC2)c1`, the Potency result was “inactive” and the cell number change came to -13.9%.

Consider `N#CC1(NC(=O)COc2cc(F)ccc2[N+](=O)[O-])CCCCC1`, for which the Potency is 11.6 µM (active) and the cell number change was -12.3%. On the same counts, the results for `CCc1nnc(NC(=O)CSc2nnc(C)n2CC2CCCO2)s1` (stereo not drawn) are “inactive” and 6.32%. On the same counts, the results for `Cc1ccc(-n2c(SCC(=O)O)nc3sc4c(c3c2=O)CCCC4)cc1` are “inactive” and 9.08%. Regarding `CCOC(=O)c1c(NC(=O)c2cccnc2)sc(C(C)=O)c1C`, the Potency result was “inactive” and the cell number change was 5.18%.

For `Cc1cc(NC(=O)CSc2ccc(F)cc2)no1`, the Potency entry is “inactive”.

As for `O=C(C1CCC1)N1CCc2cc(S(=O)(=O)N3CCN(c4ccccn4)CC3)ccc21`, the Potency entry was “inactive” and the cell number change came to -12.3%. As for `CCC(=O)Nc1ccc(Oc2ccc3c(c2)C(=O)NC3=O)cc1`, the Potency entry is “inactive” and the cell number change turned out to be -7.29%. On the same counts, the results for `O=C(O)CSc1ncnc2nc[nH]c12` are 20.6 µM (active) and 2.03%. For `CCN(CC)S(=O)(=O)c1ccc(OC)c(NC(=O)C2CC(=O)N(c3ccc4c(c3)OCCO4)C2)c1` (stereo not drawn), in that order: “inactive” and -25.9%. As for `Cc1cccc(NC(=O)C2C(c3ccccc3)C2(Cl)Cl)c1C` (stereo not drawn), the Potency entry was “inactive” and the cell number change amounted to 10.7%.

`Cc1cc(OCC(=O)NCCCn2ccnc2)c2c(C)c(C)c(=O)oc2c1`: the Potency was 13 µM (active).

For `Cc1ccc(C2NC(c3ccc(C)cc3)C([N+](=O)[O-])C(C)(C)C2[N+](=O)[O-])cc1` (stereo not drawn), the Potency result is “inactive” and the cell number change is -8.86%. With `COC(=O)Cn1nc(-c2ccc(C)cc2)c2ccccc2c1=O`, the Potency entry was “inactive” and the cell number change was 9.56%. For `COc1ccc(OC)c(CCNC(=O)CCCc2nnc3n(C)c(=O)c4sccc4n23)c1`, in that order: 7.31 µM (active) and -24.6%. As to `O=S(=O)(c1ccccc1)N1CCN(c2cccc(Cl)c2)CC1`, the Potency result was “inactive” and the cell number change is -13.5%. For `CC(C)c1ccc2c(c1)[C@H]1OCC[C@H]1[C@@H](c1cccs1)N2`, in that order: “inactive” and -7.55%. For `COc1ccc(-c2noc(CCC(=O)NCc3cccnc3)n2)cc1OC`, in that order: “inactive” and -15.7%. On the same counts, the results for `CCO[C@@H]1OC(C(=O)NCc2nc3ccccc3[nH]2)=C[C@H](C)[C@H]1CCCO` are “inactive” and -18.5%. For the compound `COCCNC(=O)C(C)Oc1ccccc1` (stereo not drawn), the Potency entry was “inactive” and the cell number change came to 20.2%. For `CCN(Cc1ccncc1)C(=O)c1cc(COc2ccc(F)cc2F)on1`, in that order: “inactive” and -20.5%. Take `Cc1ccc(S(=O)(=O)N2CCN(C(=O)COC(=O)Cc3ccc(F)cc3)CC2)c(C)c1`: the Potency entry was “inactive” and the cell number change was found to be -6.09%. For `CC(C)CC(NC(N)=O)C(=O)NCc1ccc(Cl)cc1` (stereo not drawn), in that order: “inactive” and 6.23%. On the same counts, the results for `O=c1c2ccccc2nnn1CCN1CCOCC1` are “inactive” and -18.2%. On the same counts, the results for `Cn1c(SCc2cccc(C#N)c2)nc2ccccc2c1=O` are “inactive” and 7.25%. Turning to `Cc1ccccc1CN1CCC(n2nccc2NC(=O)CCOc2ccccc2)CC1`, the Potency result was “inactive”. As to `CC(=O)Nc1ccc(S(=O)(=O)NNC(=O)CCC(=O)Nc2cc(C)ccc2C)cc1`, the Potency was 2.31 µM (active) and the cell number change worked out at 1.21%. For `CCCNC(=O)c1ccc(N2CCC3(CC2)CC(c2ccccc2)=NO3)c(NC(=O)c2ccco2)c1`, in that order: 5.17 µM (active) and -21.9%. For `Cn1cnc2cc(OC(=O)c3ccccc3)ccc21`, the Potency result was “inactive” and the cell number change is 19.2%. On the same counts, the results for `COc1ccc(C2(c3ccc(OC)cc3)NC(=O)N(CC(=O)N3CCOCC3)C2=O)cc1` are 0.231 µM (active) and 8.58%. For `CCCC(C(=O)NCCC(C)C)N(Cc1ccc(F)cc1)C(=O)c1snc(C(N)=O)c1N` (stereo not drawn), in that order: “inactive” and -7.77%. On the same counts, the results for `CC(C)(C)c1ccc(C(=O)N2CCC3(CC2)NCCc2[nH]cnc23)cc1` are “inactive” and 22.1%. With `Cc1ccc(CNC(=O)Cc2nc3nc(C)cc(C)n3n2)cc1`, the Potency result was “inactive” and the cell number change is 1.61%.

On to `CN1CCN(c2nc(C(N)=O)cc(-c3ccccc3)n2)CC1`, for which the Potency entry is “inactive” and the cell number change stood at -10.6%. Take `CC(NC(=O)CN(C1CCCCC1)S(C)(=O)=O)c1ccccc1` (stereo not drawn): the Potency result is “inactive” and the cell number change is -4.99%. Turning to `O=C(NN1C(=O)C2C3C=CC(C4CC34)C2C1=O)c1ccc(Cl)c(Cl)c1` (stereo not drawn), the Potency result is “inactive” and the cell number change was 1.92%. Turning to `O=C(c1ccncc1)N1CCN(C(=O)c2cccc3ccccc23)CC1`, the Potency result is “inactive” and the cell number change is 6.28%. On the same counts, the results for `Cn1c(=O)c(C(=O)NNC(=O)c2ccccc2F)c(O)c2ccccc21` are “inactive” and 13%. Consider `O=C1NC2(CCCCCC2)C(=O)N1Cc1ccc(Br)cc1`, for which the Potency entry was “inactive” and the cell number change is -22.7%. On the same counts, the results for `NNC(=O)c1csc(-c2ncc(C(F)(F)F)cc2Cl)n1` are “inactive” and 17.7%. Regarding `CN1C(=O)/C(=C/c2cccc(Cl)c2)Sc2ccc(C(=O)N3CCOCC3)cc21`, the Potency result is “inactive”. `CCN(CC)S(=O)(=O)c1ccc(C(=O)NCCOC(=O)c2ccc(F)cc2F)cc1`: the Potency is 4.61 µM (active). Turning to `N#C/C(=C\c1c(N2CCCCCC2)nc2ccccn2c1=O)C(=O)NC1CCS(=O)(=O)C1` (stereo not drawn), the Potency result was “inactive”.

For the compound `COc1cccc(C(=O)N2CCN(C(=O)C3COc4ccccc4O3)CC2)c1` (stereo not drawn), the Potency entry was “inactive”.

Regarding `COc1cccc(NS(=O)(=O)c2ccc3c(c2)CCN3C(C)=O)c1`, the Potency is 1.64 µM (active) and the cell number change is -8.33%.

With `CC1CCN(C(=O)C2CCCN(c3ncnc4c3nc3n4CCCCC3)C2)CC1` (stereo not drawn), the Potency result is “inactive” and the cell number change was -11.2%.

On to `COc1ccc(NC(=O)c2oc3ccccc3c2CSC)cn1`, for which the Potency is 23.1 µM (active) and the cell number change was 1.61%. For `O=C(O)c1cc(-c2ccccc2Cl)n(-c2ccccc2)n1`, in that order: “inactive” and 19.7%. Turning to `O=S(=O)(Nc1ccc2nc(N3CCOCC3)sc2c1)c1ccc(Cl)cc1`, the Potency entry is “inactive” and the cell number change worked out at -15.7%.

In the case of `Cc1ccc(-c2nn(-c3ccccc3)c3[nH]c(=O)c(CNCCN(C)C)cc23)cc1`, the Potency entry was “inactive” and the cell number change stood at -8.5%. Turning to `CCOC(=O)Cc1csc(SCC(=O)Nc2cccc(Cl)c2)n1`, the Potency result is “inactive” and the cell number change was 13.5%. `O=C(Nc1ccc(C2CCCCC2)cc1)C1CCN(c2ncccn2)CC1`: the Potency entry was “inactive” and the cell number change is -8.69%.

`O=C(CN(C(=O)CCC(=O)Nc1nccs1)c1ccccc1F)NCCc1ccccc1`: the Potency result was “inactive” and the cell number change amounted to 18.7%. On the same counts, the results for `Cc1ccc(S(=O)(=O)N(C)C)cc1NC(=O)c1cncc(Br)c1` are 8.2 µM (active) and -18%. On the same counts, the results for `COc1ccc(NS(=O)(=O)c2cccc(C(=O)N/N=C(\C)c3ccc(-n4ccnc4)cc3)c2)cc1` are “inactive” and 11.3%. Regarding `CCCCC1CCC(C(=O)N(C)CC(=O)Nc2cccc(OC)c2)CC1` (stereo not drawn), the Potency entry is “inactive” and the cell number change amounted to -0.846%.
